In the library only some 1.7% were active in any assay of this set; here they are far more common.
GLP1R inv ag – qHTS of GLP-1 Receptor Inverse Agonists (Inhibition Mode). Potency, µM (titrated, usually from 38.3 µM), without a hit: top-dose activity change, negative = inhibition, hits mostly inhibitors. hit rate 1.6% among 410,000. HEK293 GLP-1R CRE-luciferase, luminescence, 24 h; GLP-1R form is constitutively active. AID 624417, 2012. Glucagon-like peptide 1 receptor (Homo sapiens), P43220; also: potency is read from the fitted curve at half-maximal effect; % is scaled to controls: 0 for no effect and ±100 for the full control effect; nearly all actives have a fitted effect of over 55% in size
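Using stably transfected HEK293 (constitutively active GLP-1R, cAMP-luciferase reporter), compounds were incubated 24 hr and luciferase measured by luminescence.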
LDHA block – qHTS assay for inhibitors of human lactate dehydrogenase; L-lactate dehydrogenase A chain (Homo sapiens), P00338; purified LDHA, NADH/diaphorase-resazurin fluorescence; hits give low values; activity change, % (values are at about 110 or 230 µM); hit rate 0.15% among 480,000; AID 1347041, 2019; in the data active = activity change below about -30%; inconclusive = mostly about -25% to -30%;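 also: plate controls were DMSO wells for no effect and wells without enzyme for full effect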
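Human LDH5 (2 nM) was incubated with 0.06 mM NADH and 0.2 mM pyruvate for 5 min at room temperature in Tris pH 7.4. Remaining NADH was coupled through diaphorase/resazurin, and resorufin fluorescence was read at 0 and 20 min.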
IDH1 R132H inh – qHTS for Inhibitors of mutant isocitrate dehydrogenase 1 (IDH1): qHTS; Isocitrate dehydrogenase [NADP] cytoplasmic (Homo sapiens), O75874; hit rate 0.093% among 390,000; IDH1-R132H enzyme, NADPH consumption, diaphorase/resazurin fluorescence; Potency, µM (top dose mostly 76.6 µM), for inactives: at the top dose activity change, negative = inhibition, hits mostly inhibitors; also: potency is read from the fitted curve at half-maximal effect; % is scaled to controls: 0 for no effect and ±100 for the full control effect; nearly all actives have a fitted effect of over 65% in size
Target sequence (O75874 whole entry R132H, stated change not applied): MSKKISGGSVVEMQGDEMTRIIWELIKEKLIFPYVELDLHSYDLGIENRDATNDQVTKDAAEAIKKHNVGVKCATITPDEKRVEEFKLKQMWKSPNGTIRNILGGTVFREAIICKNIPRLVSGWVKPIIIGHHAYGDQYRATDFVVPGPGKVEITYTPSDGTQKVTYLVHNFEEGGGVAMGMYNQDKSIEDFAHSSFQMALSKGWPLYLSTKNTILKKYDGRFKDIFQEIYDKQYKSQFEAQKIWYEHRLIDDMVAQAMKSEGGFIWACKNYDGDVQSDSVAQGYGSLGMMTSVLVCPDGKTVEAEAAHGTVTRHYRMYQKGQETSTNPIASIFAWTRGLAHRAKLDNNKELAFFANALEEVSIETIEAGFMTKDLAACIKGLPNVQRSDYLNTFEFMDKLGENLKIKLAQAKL
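IDH1-R132H (0.5 ug/mL) preincubated 30 min with compound, then NADPH (0.016 mM) and alpha-KG (2 mM) added; 80 min at RT, pH 7.5. Remaining NADPH coupled via diaphorase/resazurin to fluorescence (540/590 nm); concentration-response curves normalized to no-enzyme control.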
GLP-1R agonist – qHTS of GLP-1 Receptor Agonists. Glucagon-like peptide 1 receptor (Homo sapiens), P43220. HEK293 GLP-1R CRE-luciferase, luminescence, 4-6 h; cells express a hypersensitive GLP-1R form. Potency, µM (series often up to 45.6 µM), for the others: top-dose activation, hits mostly activators. hit rate 0.007% among 380,000. AID 624172, 2012; also: potency is read from the fitted curve at half-maximal effect; % of control where 0% means no effect
HEK293 tox – qHTS of GLP-1 Receptor Inverse Agonists: Cytotox Screen | AID 624418, 2012 | HEK293 cAMP-luciferase reporter cells, luminescence, 24 h | hit rate 0.13% among 410,000 | Potency, µM (doses to about 38.3 µM), for the others: at the top dose activity change, negative = inhibition, actives largely listed as inhibitors;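 also: loss of luciferase light is scored as toxicity; potency is read from the fitted curve at half-maximal effect; % is scaled to controls: 0 for no effect and ±100 for the full control effect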
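Quantitative HTS format, 1536 wells, 200 cells/uL seeded. Compounds: 23 nL, 24 h, 37 °C. Detection: luciferase reagent, luminescence at 12 min RT; decreased signal taken as cytotoxic.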
PTHR1 ag – qHTS for PTHR1 Agonists: Primary Screen | Potency, µM (top dose mostly 115 µM), for inactives: top-dose activation, actives largely listed as activators | Parathyroid hormone/parathyroid hormone-related peptide receptor (Homo sapiens), Q03431 | hit rate 0.075% among 410,000 | HEK293 GP2 PTHR1 cells, GloSensor cAMP luminescence, 1 h; also: potency is read from the fitted curve at half-maximal effect; nearly all actives have a fitted effect of over 55% in size
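HEK-293-derived GP2 cells expressing PTHR1 and a GloSensor cAMP reporter, 3,000/well, plated overnight, given luciferin plus IBMX (each 0.5 mM as added) for 1 h at 37 °C, then compound for 1 h at 37 °C. Luminescence was read after 15 min at room temperature.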
* hit, by the source's call; i = inactive; ? = inconclusive; nt = not tested or not shown; [ ] = remark or other dose. Unless noted, calls follow the shape of the dose curve; as a rule, active = well fitted curve in the direction sought with a large enough effect; inconclusive = small, poorly fitted or top-dose-only effect, or another doubt; inactive = no such curve, though single readings can be large; an effect the other way counts as inactive or inconclusive.

SMILES	GLP1R inv ag	LDHA block	IDH1 R132H inh	GLP-1R agonist	HEK293 tox	PTHR1 ag
COc1ccc(S(=O)(=O)N2CCC(O)(c3ccc(Cl)cc3)CC2)cc1	?	-1	-2%	-6%	-17%	-17%[57.5 µM]
CCOc1cc(C2C3=C(CCCC3=O)OC3=C2C(=O)CCC3)cc(Br)c1OCC(=O)O	nt	-33*	nt	nt	nt	nt
Cc1ccc(NS(=O)(=O)c2ccc(NC(=O)CN(c3cc([N+](=O)[O-])ccc3C)S(C)(=O)=O)cc2)c(C)c1	2.2µM*	-6	-3%	-8%	?	i
Nc1ccccc1Sc1ccccc1[N+](=O)[O-]	-24%	1	-1%	4%	-10%	-33%
Cc1nc(NC(=O)c2cc(F)ccc2Br)sc1C	nt	9	nt	nt	nt	nt
CC(C)Cn1c(SC(C)C(N)=O)nnc1-c1ccco1 (stereo unspecified)	nt	0	nt	nt	nt	nt
CCN(CCC(=O)OC)C(=O)CCCOc1cccc(C(C)=O)c1	nt	-2	nt	nt	nt	nt
COc1ccc(NC(=O)c2cnn(-c3ccccc3)c2C)cc1	7.9µM*	0	8%	2%	-17%	-42%
O=c1c2cnc3ncnn3c2ccn1CCc1c[nH]c2ccc(Cl)cc12	nt	3	nt	nt	nt	nt
COc1ccc(-c2cc(C(=O)O)c3c(C)nn(-c4ccccn4)c3n2)cc1	2%	-1	1%	-4%	-8%	i
Cc1cc(C(=O)CN2CCN(CC(=O)Nc3ccc(F)cc3)CC2)c(C)n1CCc1cccs1	nt	-9	nt	nt	nt	nt
COc1ccc(/C(C)=N/NC(=S)NCCc2ccccc2)c(O)c1	2µM*	2	-1%	8%	?	-1%
O=C(NCCCN1CCOCC1)c1ccc(Sc2ccc(Br)cc2)c([N+](=O)[O-])c1	-62%	1	6%	5%	0%	i
Cc1cc(=O)oc2cc(OCC(=O)N(c3ccccc3)C(C)C)ccc12	nt	-7	nt	nt	nt	nt
COc1cccc(CNCc2cc(OC)cc(OC)c2)c1	-20%	-16	1%	7%	-5%	-9%
Cc1ccc(-c2onc(C)c2C)cc1S(=O)(=O)N1c2ccccc2CC1C (stereo unspecified)	10µM*	1	0%	nt	12%	-46%
Cc1cccc(NC(=S)NCCO)c1	nt	5	nt	nt	nt	nt
CN(C(=O)CSc1nc2ccc(NC(=O)CCc3ccccc3)cc2s1)c1ccccc1	8.9µM*	-7	2%	nt	?	-20%
Cc1ccc(Oc2c(C(N)=O)cc([N+](=O)[O-])cc2[N+](=O)[O-])cc1	11µM*	6	-1%	-35%	?	-10%
NC(Cc1ccccc1)c1csc(Nc2ccc(C(=O)c3ccccc3)cc2)n1 (stereo unspecified)	10µM*	-5	nt	-3%	?	-2%
CC(C)N(C(C)C)S(=O)(=O)c1ccc(N2CCc3ccccc3C2)nc1	7.9µM*	-8	2%	18%	0%	-29%
